Assay outcomes from PubChem BioAssay.
HT1080 IDH1KD tx = toxicity to HT-1080 IDH1 knockdown cells (counter line); HT-1080 IDH1 knockdown viability, ATP luminescence, 48 h; Potency, µM (doses to about 46.1 µM), for inactives: at the top dose activity, negative = toxicity, usual class: cytotoxic; hit rate 2% among 360,000;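 further: potency means the concentration at half of the fitted maximal effect; 0% = DMSO wells and -100% = cell-free medium wells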
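Luminescent ATP read-out (CellTiter-Glo, 10 min at room temperature) after 48 h compound exposure at 37 °C gave viability of IDH1-knockdown HT-1080 cells. Activity was normalised to DMSO and cell-free wells, then fitted as concentration-response curves.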
IL1B secr inh = inhibitors of inflammasome signaling (IL-1 beta secretion). AID 743279. activity change, % at 57.5 µM. THP-1 LPS/ATP IL-1B secretion, AlphaLISA, 16 h; hits give low values. hit rate 4.7% among 360,000; in the data active means activity change below about -50%; inconclusive means mostly about -30% to -49%
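Secreted IL-1B measured by AlphaLISA bead assay after 16 h compound exposure of THP-1 cells; compounds (final up to 57.5 uM) added 1 h before LPS (250 ng/mL) and ATP (1.25 mM) stimulation; lower signal means less secretion.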
ELG1 DNA repair = ELG1-dependent DNA repair inhibition; HEK293T ELG1-luciferase reporter, luminescence, 16 h; DNA damage induced by 5-fluorouridine; Potency, µM (series often up to 46.1 µM), without a hit: top-dose activity change, negative = inhibition, most hits filed as inhibitors; hit rate 2.3% among 330,000; further: potency means the concentration at half of the fitted maximal effect; nearly all actives have a fitted effect of over 55% in size
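5-Fluorouridine DNA damage + compound/DMSO, 2,000 cells/well, 16 h, 37 °C/5% CO2. ONE-Glo, 30 min RT, luminescence. Readout = decrease in reporter signal.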
HT1080NT lethal = kills 2HG-producing HT-1080-NT fibrosarcoma cells. Potency, µM (highest dose often 46.1 µM), inactives show top-dose activity, negative = less viability, hits mostly cytotoxic. hit rate 1.6% among 360,000. AID 686970. HT-1080-NT fibrosarcoma viability, CellTiter-Glo ATP luminescence, 48 h;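 further: NT is the 2HG producing partner of a matched IDH1 knockdown line; potency means the concentration at half of the fitted maximal effect; 0% = DMSO-treated cells and -100% = media-only wells without cells; nearly all actives have a fitted effect of over 55% in size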
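Fibrosarcoma NT cells, 750 per well in 5% FBS RPMI, were exposed to compound for 48 hours. Viability: CellTiter-Glo luminescence.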
TDP1 cell noCPT = qHTS for Inhibitors of human tyrosyl-DNA phosphodiesterase 1 (TDP1): qHTS in cells in absence of CPT | DT40 Tdp1-/- hTDP1 cells, no CPT, ATP luminescence, 48 h | Potency, µM (top dose mostly 46.2 µM), for the others: at the top dose activity change, negative = growth inhibition, usual class: inhibitors | hit rate 15% among 420,000 | AID 686978, 2013; further: potency means the concentration at half of the fitted maximal effect; nearly all actives have a fitted effect of over 55% in size
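Growth of hTDP1-complemented DT40 Tdp1-knockout cells is measured by ATP luminescence after at least 48 hr compound exposure at 37 °C, with DMSO substituting for the 20 nM CPT used in the parallel screen.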
TDP1 cell CPT = DT40-hTDP1 cell growth loss with CPT; Potency, µM (highest dose often 46.2 µM), without a hit: at the top dose activity change, negative = growth inhibition, most hits filed as inhibitors; chicken DT40 Tdp1-/-;hTDP1 cells + 20 nM CPT, ATP luminescence, 48 h; hit rate 12% among 420,000; further: potency means the concentration at half of the fitted maximal effect; nearly all actives have a fitted effect of over 55% in size
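Chicken DT40 Tdp1-/- cells complemented with human TDP1, 400 cells/well, exposed to compounds plus 20 nM camptothecin for at least 48 h at 37 C; viability read as ATP content by CellTiter-Glo luminescence.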
* = called active by the depositor; ? = inconclusive; nt = no result shown; [ ] = dose if it differs, or a comment. Compounds with a hit are over-represented: about 19% of the library has one in this group of screens. Unless noted, the call rests on the fitted dose curve; in most records, active means well fitted curve in the direction sought with a large enough effect; inconclusive means small, poorly fitted or top-dose-only effect, or another doubt; inactive means no such curve, though single readings can be large; an effect the other way counts as inactive or inconclusive. Unless noted, on the % scale 0 is the no-effect control and ±100 the full control effect.

SMILES	HT1080 IDH1KD tx	IL1B secr inh	ELG1 DNA repair	HT1080NT lethal	TDP1 cell noCPT	TDP1 cell CPT
COC(=O)c1sc(N)c(C(=O)OC)c1COC(=O)C1CC(=O)N(Cc2ccco2)C1 (stereo not drawn)	3%	0	8.2µM*	3%	-27%	-27%
CCN(C(=O)COC(=O)c1ccccc1NCCO)c1cccc2ccccc12	2%	?	?	-5%	18µM*	-29%
O=S(=O)(c1ccc(F)cc1)N1CCN(c2nc(-c3cccs3)nc3ccccc23)CC1	22%	nt	nt	8%	?	?
CCN(CC)CCN(Cc1cc2cc(C)ccc2[nH]c1=O)C(=O)Nc1ccccc1OC	-25%	-22	-2%	-27%	?	?
COc1cccc(/C=N/n2c(COc3ccccc3)n[nH]c2=S)c1OC	0%	50	-1%	3%	-27%	-7%
COc1ccccc1C(=O)N1c2ccccc2Sc2ccccc21	-24%	12	11%	-14%	5.8µM*	5.8µM*
NC(=O)CC(NC(=O)c1ccccc1)c1ccc(N2CCCCCCC2)c([N+](=O)[O-])c1 (stereo not drawn)	0%	6	-12%	18%	9.2µM*	8.2µM*
O=C(CSc1nc(=O)n(Cc2ccco2)c2c1CCC2)NCc1ccccc1	nt	nt	nt	nt	-26%	-24%
C/C(CC(=O)NC1CCCC1)=N\NC(=O)Cc1csc(N)n1	10%	14	1%	4%	-2%	?
CCn1c(-c2ccccc2)csc1=Nc1ccc(O)cc1	-15%	-95*	?	-6%	?	?
Cc1cccc(NC(=O)c2sc(Cl)nc2-c2ccccc2)c1	-12%	0	7%	-1%	18µM*	?
O=C(CCNc1ccc(Cc2ccncc2)cc1)c1cccc([N+](=O)[O-])c1	?	-109*	11%	-6%	16µM*	18µM*
CN(C)CCCNC(=O)/C(=C\C=C\c1ccccc1)NC(=O)c1ccc([N+](=O)[O-])cc1	?	-57*	?	-7%	?	2%
CC(C)NC(=O)N(C)C[C@H]1OCCCC[C@H](C)Oc2ccc(NC(=O)NC3CCCCC3)cc2C(=O)N([C@H](C)CO)C[C@@H]1C	7%	-13	nt	13%	?	?
CCOC(=O)c1cc(NC(=O)N(C)C2CCCCC2)c(C)nc1C	-1%	37	-20%	17%	-6%	-5%
NC(=O)[C@H]1CC2(CC(c3cccc(NC(=O)COc4ccc(Cl)cc4)c3)=NO2)CN1C(=O)c1ccccc1C(=O)c1ccccc1 (stereo partly drawn)	-19%	?	?	-16%	18µM*	21µM*
O=C(Cn1ccnc1[N+](=O)[O-])NCCO	nt	nt	nt	nt	-8%	3%
COc1ccc(Cl)cc1-n1nnc(-c2nc(-c3ccc4c(c3)OCO4)no2)c1C	nt	nt	nt	nt	-8%	1%
COc1ccc(Cc2nnc(NCCO)[nH]c2=O)cc1OC	4%	21	6%	16%	8.2µM*	16µM*
COc1ccccc1CNC(=O)COC(=O)c1cccc(-n2cnnn2)c1	16%	44	-5%	4%	23%	-9%
Cc1ccccc1N1CC(c2nc3ccccc3n2CCC2CCCCC2)CC1=O (stereo not drawn)	nt	nt	nt	nt	10µM*	13µM*
Cc1cccc(CNc2ncnc3ccc(-c4ccccc4Cl)cc23)c1	nt	nt	-11%	nt	nt	nt
Cc1ccc(OCCCN2CCC(C(O)(c3ccccc3)c3ccccc3)CC2)cc1	18µM*	-52*	nt	?	?	?
Cc1cc(=O)n(CC(=O)Nc2ccc(Cl)c(Cl)c2)c(-n2nc(C)cc2C)n1	nt	nt	nt	nt	16µM*	?
O=C(O)[C@H]1CCCN1	nt	nt	nt	nt	-18%	12%
SMILES	HT1080 IDH1KD tx	IL1B secr inh	ELG1 DNA repair	HT1080NT lethal	TDP1 cell noCPT	TDP1 cell CPT
COC(=O)CSc1nnc2n1C(C)(C)Cc1ccccc1-2	5%	-12	-4%	9%	10%	-1%
CC(C)C[C@H](NC(=O)c1nc[nH]c1C(=O)N[C@@H](CC(C)C)C(=O)OCc1ccccc1)C(=O)OCc1ccccc1	?	-6	-20%	?	26µM*	23µM*
COc1ccccc1CNC(=O)c1ccc(CSc2nc3ccncc3n2Cc2cccc(F)c2)cc1	nt	nt	nt	nt	18µM*	?
CC(=O)N1CCc2cc(S(=O)(=O)NCCC(=O)NCCc3ccc(Cl)cc3)ccc21	3%	-6	?	11%	?	16µM*
Cc1ccc(-n2cc(CN3CCNC(=O)CC3)c(-c3ccc(F)cc3)n2)cc1	-26%	nt	-13%	-1%	?	?
FC(F)(F)c1cccc(N2CCN(c3ncnc4c3nc3n4CCCC3)CC2)c1	nt	nt	nt	nt	9.2µM*	9.2µM*
COc1ccc(N2CCN(C(=O)CSc3nnc4c(C)cc5ccc(C)c(C)c5n34)CC2)cc1	0%	-66*	?	6%	-24%	-17%
O=C(NCCCN1CCc2ccccc2C1)Nc1ccc(Br)cc1	18µM*	-17	6%	?	?	?
Cc1ccc(C(=O)Nc2ccc(C(=O)OCc3cc(=O)n4c5c(sc4n3)CCCC5)cc2)cc1	nt	nt	nt	nt	-29%	?
O=C(O)c1ccc(/C=N/Nc2nc3ccccc3[nH]2)cc1	-3%	13	16%	2%	6%	-2%
